In PubChem BioAssay AID720597 (Broad Institute, 2013):
Potency and affinity values are given separately. The source made the active and inactive calls.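 The calls were made as follows: active = fitted half-maximal dose no more than twice the top valid tested dose, for compounds that lower signal; inconclusive = fit invalid, or curve flat with activity between -70 and -30; inactive = potency past limit, curve flat within ±30, or signal increasing.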

Molecular target: NAD-dependent protein deacylase sirtuin-5, mitochondrial (Homo sapiens) (UniProt Q9NXA8)
Sequence (Q9NXA8 whole entry, looked up): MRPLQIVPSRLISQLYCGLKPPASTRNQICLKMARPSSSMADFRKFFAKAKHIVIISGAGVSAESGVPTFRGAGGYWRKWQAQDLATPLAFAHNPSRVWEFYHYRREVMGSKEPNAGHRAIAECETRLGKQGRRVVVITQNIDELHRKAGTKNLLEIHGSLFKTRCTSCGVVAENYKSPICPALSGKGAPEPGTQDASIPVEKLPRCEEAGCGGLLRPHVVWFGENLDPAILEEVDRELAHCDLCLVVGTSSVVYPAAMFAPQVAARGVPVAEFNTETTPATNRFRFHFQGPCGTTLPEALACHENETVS
Test: SIRT5 deacylase inhibitors, dose response, biochemical, fluorescence imaging, cherry-pick, set 6 (AID 720597);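 also: lower AMC signal can also come from blocking the trypsin step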
Details: Purified SirT5, succinyl-peptide-AMC/trypsin fluorescence; series mostly up to 15 µM

| Compound | outcome |
| --- | --- |
| COc1ccccc1-c1ccc2c(c1)O[C@@H](CN(C)S(=O)(=O)c1ccccc1)[C@H](C)CN([C@H](C)CO)S2(=O)=O | inactive |
| COc1ccc(NC(=O)N(C)C[C@H]2Oc3cc(C#CCC(C)C)ccc3S(=O)(=O)N([C@@H](C)CO)C[C@H]2C)cc1 | inactive |
| CO[C@H]1CN(C)C(=O)c2cc(NS(=O)(=O)c3ccc(Oc4ccccc4)cc3)ccc2OC[C@H](C)NC[C@H]1C | inactive |
| CN(C)Cc1cn(CC[C@@H]2CC[C@H](N)[C@H](CO)O2)nn1 | inactive |
| COc1ccc(NC(=O)N(C)C[C@@H]2Oc3cc(C#CCC(C)C)ccc3S(=O)(=O)N([C@H](C)CO)C[C@H]2C)cc1 | inactive |
| COc1ccccc1S(=O)(=O)N(C)C[C@@H]1Oc2cc(C#CCC(C)C)ccc2S(=O)(=O)N([C@@H](C)CO)C[C@@H]1C | inactive |
| COc1ccc(NC(=O)Nc2ccc3c(c2)C(=O)N([C@H](C)CO)C[C@H](C)[C@@H](CN(C)Cc2ccc(C(F)(F)F)cc2)O3)cc1 | inactive |
| CC(C)CC#Cc1ccc2c(c1)O[C@H](CN(C)C(=O)C1CCCCC1)[C@@H](C)CN([C@H](C)CO)S2(=O)=O | inactive |
| CCCC#Cc1ccc2c(c1)O[C@@H](CN(C)CC1CCOCC1)[C@H](C)CN([C@H](C)CO)S2(=O)=O | inactive |
| COc1cccc(NC(=O)N2CC(=O)N3[C@H](CO)[C@@H](c4ccc(C#CCC5CCCC5)cc4)[C@@H]3C2)c1 | inactive |
| C[C@H]1CCCCO[C@H](CN(C)S(=O)(=O)c2ccc(Cl)cc2)[C@@H](C)CN([C@@H](C)CO)C(=O)c2cc(NS(=O)(=O)c3ccc(F)cc3)ccc2O1 | inactive |
| Cc1noc(C)c1NC(=O)Nc1cccc2c1O[C@H](CN(C)Cc1ccc(Oc3ccccc3)cc1)[C@@H](C)CN([C@H](C)CO)C2=O | inactive |
| COc1ccc(NC(=O)N(C)C[C@H]2Oc3ccc(NS(=O)(=O)c4ccc(F)cc4)cc3C(=O)N([C@H](C)CO)C[C@H]2C)cc1 | inactive |
| CN(C[C@H]1[C@@H](c2ccc(C3=CCCC3)cc2)[C@@H](CO)N1CCC(F)(F)F)S(C)(=O)=O | inactive |
| CC(C)NC(=O)N1[C@H](CN(C)C(=O)c2ccccc2)[C@@H](c2ccccc2)[C@@H]1CO | inactive |
| C[C@H](CO)N1C[C@H](C)[C@@H](CN(C)S(=O)(=O)c2ccccc2)Oc2c(cccc2N(C)C)C1=O | inactive |
| C[C@H](CO)N1C[C@H](C)[C@@H](CN(C)C(=O)Cc2ccccc2)OCc2ccccc2-c2c(n(C)c3ccccc23)C1=O | inactive |
| C[C@@H]1CN([C@@H](C)CO)C(=O)c2cc(NS(C)(=O)=O)ccc2O[C@@H](C)CCCCO[C@@H]1CN(C)C | inactive |
| COc1cccc(S(=O)(=O)N(C)C[C@H]2Oc3cc(C4=CCCC4)ccc3S(=O)(=O)N([C@@H](C)CO)C[C@@H]2C)c1 | inactive |
| C[C@H](CO)N1C[C@H](C)[C@@H](CN(C)Cc2ccc(C(F)(F)F)cc2)OCCCC[C@H](C)Oc2ccc(NS(=O)(=O)c3cccs3)cc2C1=O | inactive |

| Compound | outcome |
| --- | --- |
| C[C@@H]1CN([C@H](C)CO)S(=O)(=O)c2ccc(C#C[C@@H](C)O)cc2O[C@H]1CN(C)Cc1ccc(-c2ccccc2)cc1 | inactive |
| C[C@@H]1CN([C@H](C)CO)C(=O)Cc2cc(NC(=O)Cc3cn(C)c4ccccc34)ccc2O[C@@H]1CN(C)C | inactive |
| C[C@H](CO)N1C[C@H](C)[C@H](CN(C)Cc2ccncc2)Oc2ccc(NC(=O)CCN3CCOCC3)cc2C1=O | inactive |
| C[C@H]1CN([C@@H](C)CO)C(=O)CCCn2nncc2CO[C@@H]1CN(C)C(=O)CCCN(C)C | inactive |
| C[C@@H]1CN([C@@H](C)CO)C(=O)c2cc(C#CCN(C)C)cnc2O[C@H]1CN(C)Cc1ccncc1 | inactive |
| C[C@H](CO)N1C[C@H](C)[C@H](CN(C)S(=O)(=O)c2ccc(Cl)cc2)OCc2ccccc2-c2c(n(C)c3ccccc23)C1=O | inactive |
| COc1ccc(CN(C)C[C@H]2OCCCC[C@@H](C)Oc3ccc(NC(=O)NC4CCCCC4)cc3C(=O)N([C@H](C)CO)C[C@H]2C)cc1 | inactive |
| COc1ccccc1-c1ccc2c(c1)O[C@@H](CN(C)Cc1ccc3c(c1)OCO3)[C@H](C)CN([C@@H](C)CO)S2(=O)=O | inactive |
| CCCC#Cc1ccc([C@@H]2[C@@H](CO)N3CCCCN(S(=O)(=O)Cc4ccccc4)C[C@H]23)cc1 | inactive |
| CC(C)CC#Cc1cnc2c(c1)C(=O)N([C@H](C)CO)C[C@H](C)[C@H](CN(C)CC1CCOCC1)O2 | inactive |
| C[C@H](CO)N1C[C@H](C)[C@H](CN(C)C(=O)Nc2cc(F)ccc2F)Oc2cc(/C=C/c3ccccc3)ccc2S1(=O)=O | inactive |
| C[C@@H]1CN([C@@H](C)CO)C(=O)Cc2cc(NC(=O)Nc3ccc4c(c3)OCO4)ccc2O[C@@H]1CN(C)CC1CCCCC1 | inactive |
| COc1ccc(C#Cc2ccc([C@@H]3[C@@H](CO)N4C(=O)CN(C(=O)c5cccnc5)C[C@H]34)cc2)cc1 | inactive |
| Cc1ccc(-c2ccc3c(c2)O[C@@H](CN(C)Cc2ccccn2)[C@H](C)CN([C@@H](C)CO)S3(=O)=O)cc1 | inactive |
| C[C@@H]1CN([C@@H](C)CO)C(=O)c2cc(NS(=O)(=O)c3ccccc3)ccc2O[C@@H](C)CCCCO[C@H]1CN(C)S(=O)(=O)c1ccc(Cl)cc1 | inactive |
| Cc1ccc(-c2ccc([C@@H]3[C@@H](CO)N4CCCCN(S(=O)(=O)c5cccc(C)c5)C[C@H]34)cc2)cc1 | inactive |
| C[C@H]1CN([C@@H](C)CO)C(=O)c2ccccc2-c2ccccc2CO[C@@H]1CN(C)Cc1cccc(C(F)(F)F)c1 | inactive |
| C[C@H]1CN([C@@H](C)CO)C(=O)c2c(c3ccccc3n2C)-c2ccccc2CO[C@@H]1CN(C)Cc1ccc2c(c1)OCO2 | inactive |
| Cc1ccc(S(=O)(=O)N(C)C[C@H]2Oc3ccc(NC(=O)Nc4cccc5ccccc45)cc3CC(=O)N([C@@H](C)CO)C[C@H]2C)cc1 | inactive |
| CNC[C@@H]1Oc2ccc(NC(=O)Nc3ccc(F)cc3)cc2CC(=O)N([C@@H](C)CO)C[C@H]1C | inactive |
